Each structure is given as a SMILES string. Values joined by “and” are separate entries in the source; they are usually repeats but may differ in a detail not shown here. Identical values can stand only once. Results filed as inconclusive are left out. Active and inactive are the calls of the source. Unless noted, calls follow the shape of the dose curve; as a rule, active = well fitted curve in the direction sought with a large enough effect; inconclusive = small, poorly fitted or top-dose-only effect, or another doubt; inactive = no such curve, though single readings can be large; an effect the other way counts as inactive or inconclusive.

Assay [1] addresses Voltage-gated inwardly rectifying potassium channel KCNH2 (Homo sapiens) (UniProt Q12809). In words: qHTS Assay for Small Molecule Inhibitors of the Human hERG Channel Activity (AID 588834).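 Also: lower thallium flux fluorescence means stronger hERG block; nearly all actives have a fitted effect of over 50% in size.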 Also: potency is read from the fitted curve at half-maximal effect. An outline of the steps:
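hERG block measured as reduced thallium-dye (FluxOR) fluorescence after stimulation buffer addition, read over 2 min. Cells were hERG-BacMam-transduced U2OS exposed to compound ~10 min […]; concentration-response fitted with Hill equation for AC50.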

In assay [2] the target is Luciferin 4-monooxygenase (Photinus pyralis) (UniProt P08659). As to the kind of experiment: Biochemical firefly luciferase enzyme assay for NPC (AID 624030).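 Also: purified P. pyralis luciferase at 10 nM with luciferin and ATP substrate; series mostly up to about 59 µM; 0% = DMSO and -100% = full luciferase inhibition by PTC124 control; nearly all actives have a fitted effect of over 70% in size.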 An outline of the steps:
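Purified P. pyralis luciferase at 10 nM in 50 mM Tris Acetate (final), luminescence read within 5 minutes of enzyme addition to compounds. Activity normalised to PTC124 versus DMSO; concentration-response curves classed by r2, magnitude and activity.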

Assay [3] is described as follows: qHTS assay for small molecule antagonists of peroxisome proliferator-activated receptor delta signaling (AID 588535; active = well fitted inhibition curve with a large enough effect in the signal ratio, with a control signal flat, not every such curve was filed as active; the % refers to the signal ratio;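 as to max response: cells co-treated with a PPAR-delta agonist as stimulator during compound exposure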). As to conditions: HEK293T PPARd-UAS-bla, beta-lactamase FRET ratio, 18 h; 460 nm channel. An outline of the steps:
(§1)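 Fluorescence from CCF4-loaded GeneBLAzer PPAR-delta-UAS-bla HEK293T cells (2 hrs RT loading) quantified reporter inhibition after an 18 hr, 37 C compound exposure across a titration.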

The target in assay [4] is Peroxisome proliferator-activated receptor delta (Homo sapiens) (UniProt Q03181). The description is as above. An outline of the steps: as §1
Assay [5] concerns the target Vitamin D3 receptor (Homo sapiens) (UniProt P11473). As to the kind of experiment: qHTS assay for small molecule antagonists of vitamin D receptor signaling (AID 588541; calls by dose curve;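 also: receptor activated by calcitriol during compound treatment; series mostly up to about 77 µM; % is scaled to controls: 0 for no effect and ±100 for the full control effect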). An outline of the steps:
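VDR-UAS-bla HEK293T cells in 2% charcoal-stripped FBS were stimulated with 1-alpha,25-dihydroxyvitamin D3 (3 nM final) plus compound for 16 h at 37 C. The beta-lactamase CCF4 readout was normalized to 50 nM agonist and DMSO, and Hill fits gave IC50.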
(In general: Quantitative high-throughput screening tests each substance at several concentrations.)

Assay [6] shares this target. In words: qHTS assay for small molecule agonists of vitamin D receptor signaling (AID 588543; calls by dose curve;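 also: 0% = DMSO basal and 100% = reference agonist control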). An outline of the steps: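 Agonist-mode beta-lactamase reporter: HEK293T VDR-UAS-bla cells in charcoal-stripped 2% FBS, compound series 16 h 37 C, CCF4 2 h RT. EC50 from Hill fit, scaled against DMSO and 50 nM calcitriol control.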
Assay [7] in a line: qHTS assay for small molecule antagonists of retinoid X receptor alpha signaling (AID 588546; active = well fitted inhibition curve with a large enough effect in the signal ratio, with a control signal flat, not every such curve was filed as active; the % refers to the signal ratio;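 also: cells stimulated with 9-cis-retinoic acid as agonist; % is scaled to controls: 0 for no effect and ±100 for the full control effect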). As to conditions: HEK293T RXRa-UAS-bla, beta-lactamase ratio, antagonist mode; measured here: W530 green channel, cytotoxicity proxy. An outline of the steps: (§2)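 Beta-lactamase reporter inhibition, read as CCF4 fluorescence ratio (ex 405, em 460/530 nm) after 2 h at RT. HEK293T UAS-bla cells, 2500/well, were stimulated with 9-cis-RA at 500 or 100 nM final alongside test compound for 18 h at 37 C.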

For assay [8], the target named is Retinoic acid receptor RXR-alpha (Homo sapiens) (UniProt P19793). Described as above. The following applies: HEK293T RXRa-UAS-bla, beta-lactamase ratio, antagonist mode. An outline of the steps: as §2
For assay [9], the target named is Thyroid hormone receptor beta (Homo sapiens) (UniProt P10828). In words: qHTS assay for small molecule antagonists of thyroid hormone receptor beta signaling (AID 588547; active = well fitted inhibition curve with a large enough effect in the signal ratio, with a control signal flat, not every such curve was filed as active; the % refers to the signal ratio;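 also: cells stimulated with 0.4 nM T3 agonist during compound exposure; series mostly up to about 77 µM; % is scaled to controls: 0 for no effect and ±100 for the full control effect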). As to conditions: TR-UAS-bla HEK293, beta-lactamase ratio, antagonist mode, 18 h. An outline of the steps: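 TR-UAS-bla GripTite HEK293 cells in 2% charcoal/dextran FBS medium; compounds 0.59 nM to 92 uM with T3 at 0.4nM final, 18 h at 37 C. Beta-lactamase read by CCF4 fluorescence (460/530 nm); Hill fits gave IC50 and efficacy.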

Assay [10] is described as follows: S16 Schwann cell viability assay (CellTiter-Glo assay) (AID 624031). Also: nearly all actives have a fitted effect of over 70% in size. Also: potency is read from the fitted curve at half-maximal effect. An outline of the steps:
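Cells were seeded at 500-750 per well in phenol red-free DMEM with 10% FBS and left overnight. Compounds or DMSO were pinned in, incubation ran 24 h at 37 °C/5% CO2, then CellTiter-Glo reagent was added and luminescence measured.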
(In ATP-based viability assays light output follows the ATP content of the culture.)

Assay [11] is described as follows: S16 Schwann cell PMP22 intronic element beta-lactamase assay (AID 624044; calls by dose curve;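 also: 0% = DMSO and -100% = potassium clavulanate positive control; nearly all actives have a fitted effect of over 15% in size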). An outline of the steps:
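Beta-lactamase reporter under a PMP22 intronic regulatory element in stable S16 rat Schwann cells; 24 h compound exposure. 460 nm blue signal normalized between DMSO (0%) and potassium clavulanate, with 535 nm FRET tracking viability; curves classed by r2 and response.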

Assay [12] can be described thus: qHTS assay for small molecule agonists of retinoid X receptor alpha signaling (AID 588544; calls by dose curve). The following applies: HEK293T RXRa-UAS-bla, beta-lactamase reporter, 18 h; 530 nm emission.
The target of assay [13] is Retinoic acid receptor RXR-alpha (Homo sapiens) (UniProt P19793). Described as above.
Assay [14] has as its target Thyroid hormone receptor beta (Homo sapiens) (UniProt P10828). As to the kind of experiment: qHTS assay for small molecule agonists of thyroid hormone receptor beta signaling (AID 588545; calls by dose curve). An outline of the steps:
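HEK 293 TR-UAS-bla; agonist mode; 18 hrs, 37 C; CCF4, ex 405/em 460 and 530 nm; norm. T3 10 nM = 100%, DMSO = 0%; Hill fit → EC50, efficacy.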

A short description of assay [15]: S16 Schwann cell PMP22 intronic element firefly luciferase assay (AID 624032).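 Also: series mostly up to about 58 µM; plate controls were DMSO for no effect and PTC124 positive control mean for full effect; nearly all actives have a fitted effect of over 30% in size.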 An outline of the steps: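 Rat S16 Schwann cells stably carrying firefly luciferase driven by a PMP22 intronic element, in 10% FBS, treated 24 h at 37 C. ONE-Glo luminescence normalized to PTC124 control and DMSO (0%); curves classed by r2, magnitude and activity.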
For assay [16], the target named is Peroxisome proliferator-activated receptor gamma (Homo sapiens) (UniProt P37231). As to the kind of experiment: qHTS assay for small molecule agonists of peroxisome proliferator-activated receptor gamma signaling (AID 588536; active = well fitted curve in the direction sought with a large enough effect in the signal ratio, with a control signal flat, not every such curve was filed as active; the % refers to the signal ratio;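 also: 0% = DMSO basal wells and 100% = rosiglitazone at 2 µM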). An outline of the steps: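 Beta-lactamase reporter read-out: CCF4 fluorescence (ex 405, em 460/530 nm) after 2 h at RT. HEK293 GeneBLAzer cells were treated for 16 h at 37 C. Hill fits gave EC50 and efficacy versus 2 uM rosiglitazone (100%) and DMSO (0%).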

Assay [17] shares this target. In words: qHTS assay for small molecule antagonists of peroxisome proliferator-activated receptor gamma signaling (AID 588537; active = well fitted inhibition curve with a large enough effect in the signal ratio, with a control signal flat, not every such curve was filed as active; the % refers to the signal ratio;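 also: reporter cells co-stimulated with 50 nM rosiglitazone agonist during compound treatment; % of control where 0% means no effect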). An outline of the steps:
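Fluorescence at 460 and 530 nm (405 nm excitation) reported beta-lactamase cleavage of CCF4 after 2 h room-temperature loading. HEK293 reporter cells in 1% charcoal/dextran-treated FBS had received compound and rosiglitazone for 16 h.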

In assay [18] the target is Glucagon-like peptide 1 receptor (Homo sapiens) (UniProt P43220). As to the kind of experiment: qHTS of GLP-1 Receptor Agonists: LOPAC Validation (AID 624148).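 Also: 0% is about no effect; higher luminescence signal means agonism.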 An outline of the steps: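 HEK293 cells stably co-expressing GLP-1R and a cAMP-responsive luciferase reporter, plated 12 hours before compound, then incubated 4-6 hr at 37 deg C. Luminescence read 12 min after detection reagent.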

The target in assay [19] is Glutaminase kidney isoform, mitochondrial (Homo sapiens) (UniProt O94925). As to the kind of experiment: qHTS for Inhibitors of Glutaminase (GLS): LOPAC Validation (AID 624146).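 Also: glutamate product detected by oxidase and peroxidase coupled Amplex red fluorescence gain; series mostly up to about 46 µM; % is scaled to controls: 0 for no effect and ±100 for the full control effect; nearly all actives have a fitted effect of over 60% in size.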 An outline of the steps: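 hKGA; 45 mM KH2PO4 pH 8.2 + 0.02% Tween-20; cpd via pin tool; 1 mM Gln soln; GluOx/HRP/Amplex Red; RT 30 min; fluor. t0 & final.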
A short description of assay [20]: qHTS of Trypanosoma Brucei Inhibitors: LOPAC Validation (AID 624147). Also: 0% is about no effect. An outline of the steps:
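Quantitative HTS: titrated library compounds versus trypanosomal pyruvate kinase in TEA buffer (pH 7.2) containing KCl, MgCl2, BSA and Tween-20. Reactions were initiated with ADP, 130 uM final. Kinase-Glo Plus luminescence was read after 45 min at RT.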

Retinoic acid receptor RXR-alpha (Homo sapiens), sequence (P19793 whole entry, looked up): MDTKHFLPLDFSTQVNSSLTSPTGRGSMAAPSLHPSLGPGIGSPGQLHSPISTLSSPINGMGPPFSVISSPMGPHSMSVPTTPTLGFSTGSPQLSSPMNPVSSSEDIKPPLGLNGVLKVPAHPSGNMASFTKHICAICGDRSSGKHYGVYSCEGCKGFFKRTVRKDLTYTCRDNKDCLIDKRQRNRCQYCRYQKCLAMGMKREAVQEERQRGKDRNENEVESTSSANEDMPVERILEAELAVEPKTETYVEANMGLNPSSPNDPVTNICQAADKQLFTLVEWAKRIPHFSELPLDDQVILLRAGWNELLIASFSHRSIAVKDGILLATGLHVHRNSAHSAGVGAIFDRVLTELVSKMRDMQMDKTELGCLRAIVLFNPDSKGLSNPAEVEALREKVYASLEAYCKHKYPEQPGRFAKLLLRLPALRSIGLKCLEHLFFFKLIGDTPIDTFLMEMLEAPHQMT
Luciferin 4-monooxygenase (Photinus pyralis), sequence (P08659 whole entry, looked up): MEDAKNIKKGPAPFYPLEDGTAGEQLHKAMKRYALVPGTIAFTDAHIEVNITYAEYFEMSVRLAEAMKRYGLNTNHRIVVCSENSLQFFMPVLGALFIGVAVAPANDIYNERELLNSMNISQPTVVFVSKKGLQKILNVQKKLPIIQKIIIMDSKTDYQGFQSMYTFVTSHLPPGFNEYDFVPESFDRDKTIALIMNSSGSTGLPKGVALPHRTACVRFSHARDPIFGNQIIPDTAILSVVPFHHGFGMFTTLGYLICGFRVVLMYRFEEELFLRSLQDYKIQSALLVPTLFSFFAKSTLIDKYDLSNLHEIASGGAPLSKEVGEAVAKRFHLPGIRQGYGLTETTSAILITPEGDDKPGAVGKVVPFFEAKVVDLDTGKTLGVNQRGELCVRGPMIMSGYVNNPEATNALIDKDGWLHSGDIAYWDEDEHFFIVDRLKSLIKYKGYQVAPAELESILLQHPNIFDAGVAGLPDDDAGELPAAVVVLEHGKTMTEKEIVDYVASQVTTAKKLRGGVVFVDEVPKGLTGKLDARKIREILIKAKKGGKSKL
Thyroid hormone receptor beta (Homo sapiens), sequence (P10828 whole entry, looked up): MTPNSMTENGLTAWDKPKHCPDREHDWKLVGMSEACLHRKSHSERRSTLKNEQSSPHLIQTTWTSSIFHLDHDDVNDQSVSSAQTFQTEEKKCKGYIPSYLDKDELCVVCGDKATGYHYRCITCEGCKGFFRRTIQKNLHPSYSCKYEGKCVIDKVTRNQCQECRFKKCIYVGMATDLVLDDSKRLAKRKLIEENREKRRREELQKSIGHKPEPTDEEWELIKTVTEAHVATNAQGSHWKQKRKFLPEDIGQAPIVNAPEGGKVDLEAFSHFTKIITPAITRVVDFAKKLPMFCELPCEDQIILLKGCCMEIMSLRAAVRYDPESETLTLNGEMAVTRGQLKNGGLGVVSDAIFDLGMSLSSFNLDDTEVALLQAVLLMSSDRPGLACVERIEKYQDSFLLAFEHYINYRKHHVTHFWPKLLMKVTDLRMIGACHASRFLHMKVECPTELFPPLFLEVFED
Vitamin D3 receptor (Homo sapiens), sequence (P11473 whole entry, looked up): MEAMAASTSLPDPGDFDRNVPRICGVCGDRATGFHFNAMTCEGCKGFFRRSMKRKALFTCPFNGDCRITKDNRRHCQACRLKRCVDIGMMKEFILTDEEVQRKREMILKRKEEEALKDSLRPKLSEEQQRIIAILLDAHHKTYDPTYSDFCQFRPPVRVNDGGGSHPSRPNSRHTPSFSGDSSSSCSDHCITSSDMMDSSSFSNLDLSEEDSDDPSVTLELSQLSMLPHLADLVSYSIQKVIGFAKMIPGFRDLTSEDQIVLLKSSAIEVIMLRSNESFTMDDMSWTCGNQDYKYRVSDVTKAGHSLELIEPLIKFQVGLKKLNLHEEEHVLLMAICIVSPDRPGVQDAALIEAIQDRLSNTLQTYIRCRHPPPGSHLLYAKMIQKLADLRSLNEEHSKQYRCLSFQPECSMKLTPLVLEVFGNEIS
Peroxisome proliferator-activated receptor gamma (Homo sapiens), sequence (P37231 whole entry, looked up): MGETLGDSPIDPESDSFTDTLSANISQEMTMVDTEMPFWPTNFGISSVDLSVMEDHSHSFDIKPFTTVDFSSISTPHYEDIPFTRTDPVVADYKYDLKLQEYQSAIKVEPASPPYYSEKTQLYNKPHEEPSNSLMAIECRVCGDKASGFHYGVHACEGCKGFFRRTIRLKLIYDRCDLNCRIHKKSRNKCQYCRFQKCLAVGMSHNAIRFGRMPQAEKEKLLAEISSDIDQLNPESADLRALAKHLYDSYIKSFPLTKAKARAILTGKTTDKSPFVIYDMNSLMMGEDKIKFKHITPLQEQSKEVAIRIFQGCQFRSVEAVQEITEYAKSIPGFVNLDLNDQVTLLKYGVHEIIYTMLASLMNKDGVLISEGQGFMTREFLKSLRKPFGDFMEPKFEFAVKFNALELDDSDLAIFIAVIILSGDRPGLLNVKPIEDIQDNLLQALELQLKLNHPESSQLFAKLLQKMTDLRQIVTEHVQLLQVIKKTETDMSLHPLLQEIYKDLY
Peroxisome proliferator-activated receptor delta (Homo sapiens), sequence (Q03181 whole entry, looked up): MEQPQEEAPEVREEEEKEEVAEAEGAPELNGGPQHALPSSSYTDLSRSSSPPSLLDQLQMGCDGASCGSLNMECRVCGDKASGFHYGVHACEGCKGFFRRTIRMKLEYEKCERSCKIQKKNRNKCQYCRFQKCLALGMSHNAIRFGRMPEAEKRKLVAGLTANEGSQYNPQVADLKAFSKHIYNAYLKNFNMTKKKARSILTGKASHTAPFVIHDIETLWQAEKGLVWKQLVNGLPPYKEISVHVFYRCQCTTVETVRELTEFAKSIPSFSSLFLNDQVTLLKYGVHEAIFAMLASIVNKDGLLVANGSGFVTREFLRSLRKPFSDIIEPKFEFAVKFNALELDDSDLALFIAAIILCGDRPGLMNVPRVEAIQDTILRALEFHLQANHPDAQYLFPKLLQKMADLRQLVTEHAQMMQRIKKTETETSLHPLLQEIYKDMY
Voltage-gated inwardly rectifying potassium channel KCNH2 (Homo sapiens), sequence (Q12809 whole entry, looked up): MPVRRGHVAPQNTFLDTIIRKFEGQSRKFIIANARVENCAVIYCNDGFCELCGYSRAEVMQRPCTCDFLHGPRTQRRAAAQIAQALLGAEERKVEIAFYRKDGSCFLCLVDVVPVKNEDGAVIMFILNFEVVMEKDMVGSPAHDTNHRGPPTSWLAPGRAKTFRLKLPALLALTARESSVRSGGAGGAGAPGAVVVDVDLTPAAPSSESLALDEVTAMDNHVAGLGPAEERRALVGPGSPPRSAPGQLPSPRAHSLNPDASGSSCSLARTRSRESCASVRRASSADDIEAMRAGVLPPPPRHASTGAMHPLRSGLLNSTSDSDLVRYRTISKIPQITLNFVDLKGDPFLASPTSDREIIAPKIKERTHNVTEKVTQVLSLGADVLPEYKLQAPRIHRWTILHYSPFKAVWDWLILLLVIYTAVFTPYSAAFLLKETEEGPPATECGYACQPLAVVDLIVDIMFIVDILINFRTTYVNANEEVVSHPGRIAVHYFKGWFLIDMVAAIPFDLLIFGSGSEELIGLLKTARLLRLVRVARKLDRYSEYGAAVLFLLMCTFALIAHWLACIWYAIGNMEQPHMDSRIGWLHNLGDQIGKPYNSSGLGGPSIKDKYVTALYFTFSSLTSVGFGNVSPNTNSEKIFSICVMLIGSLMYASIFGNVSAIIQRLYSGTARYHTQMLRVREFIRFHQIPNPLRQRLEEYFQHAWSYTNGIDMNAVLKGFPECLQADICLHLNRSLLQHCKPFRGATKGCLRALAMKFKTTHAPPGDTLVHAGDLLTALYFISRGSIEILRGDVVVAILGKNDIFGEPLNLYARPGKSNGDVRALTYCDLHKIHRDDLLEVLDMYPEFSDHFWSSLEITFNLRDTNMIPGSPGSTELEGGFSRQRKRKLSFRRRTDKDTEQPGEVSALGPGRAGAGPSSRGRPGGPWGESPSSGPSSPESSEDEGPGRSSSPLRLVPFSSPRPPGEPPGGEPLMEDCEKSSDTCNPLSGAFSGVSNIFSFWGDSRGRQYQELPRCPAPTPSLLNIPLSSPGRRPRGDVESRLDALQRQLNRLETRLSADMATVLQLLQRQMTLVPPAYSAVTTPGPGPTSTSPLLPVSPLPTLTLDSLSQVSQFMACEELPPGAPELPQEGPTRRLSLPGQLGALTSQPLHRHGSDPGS
Glucagon-like peptide 1 receptor (Homo sapiens), sequence (P43220 whole entry, looked up): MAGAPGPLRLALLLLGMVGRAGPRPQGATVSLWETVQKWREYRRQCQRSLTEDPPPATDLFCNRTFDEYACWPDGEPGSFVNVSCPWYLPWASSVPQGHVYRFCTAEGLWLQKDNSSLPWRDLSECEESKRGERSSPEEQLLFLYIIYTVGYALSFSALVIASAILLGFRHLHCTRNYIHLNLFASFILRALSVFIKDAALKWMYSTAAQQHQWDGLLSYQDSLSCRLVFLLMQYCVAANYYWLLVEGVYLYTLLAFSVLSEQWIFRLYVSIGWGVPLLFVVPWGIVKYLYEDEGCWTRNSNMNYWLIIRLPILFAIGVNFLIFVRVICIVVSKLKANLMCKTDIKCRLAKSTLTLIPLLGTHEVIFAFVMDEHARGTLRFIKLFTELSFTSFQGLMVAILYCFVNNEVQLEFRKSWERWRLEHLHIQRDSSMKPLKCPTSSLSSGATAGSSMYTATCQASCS

Regarding `Cc1nc(Nc2ncc(C(=O)Nc3c(C)cccc3Cl)s2)cc(N2CCN(CCO)CC2)n1`, the Potency result in assay [1] and in assay [2] was “inactive” throughout.

Regarding `CN1CCC(=C2c3ccccc3CCc3sccc32)CC1`, the Potency in assay [1] is 10 µM (active). Also, the Potency result in assay [2] was “inactive”.

In the case of `CCCCC(CC)COC(=O)C(C#N)=C(c1ccccc1)c1ccccc1` (stereo not drawn), the max response was -3.97% in assay [3], -18.7% in assay [7] and -7.69% (inactive) in assay [8]. Also, the compound was called inactive in [4], in assay [5] and in assay [6]. Also, the activity change % (negative = inhibition) in assay [9] is -9.58% (inactive). The Potency result in [1], in [2], in assay [10] and in assay [11] was “inactive” each time.

Regarding `CC1Cc2ccccc2N1NC(=O)c1ccc(Cl)c(S(N)(=O)=O)c1` (stereo not drawn), the Potency entry in [1] and in [2] was “inactive” each time.

Take `COc1c2occc2cc2ccc(=O)oc12`: the max response in assay [3] is 59.3%; in assay [12] it was -1.38%; in assay [7] it was 0.567% and -6.27%; in assay [8], 1.26% (inactive) and 12.5% (inactive). Moreover, the compound was called inactive in [4], in [5], in assay [6], in assay [13] and in assay [14]. For the same compound, the activity change % (negative = inhibition) in assay [9] is 4.14% (inactive) and -14.9% (inactive). Also, the Potency entry in [1], in assay [2], in [10], in [15] and in [11] was “inactive” in each case.

Take `CN(C)c1ccc2nc3ccc(=[N+](C)C)cc-3sc2c1`: the result in assay [16] and in assay [14] was inactive. In addition, the max response in assay [7] is -22.9%; in assay [8] it was -3.23% (inactive). Moreover, the activity change % (negative = inhibition) in [9] was 20.5% (inactive). Further, the Potency entry in assay [1] and in assay [15] was “inactive” in each case. Besides, in assay [10], the Potency was 4.05 µM (active).

Consider `CCCc1cc(=O)[nH]c(=S)[nH]1`, for which the max response in assay [3] was 15.2% and -59%; in [12], 3.33% and 11.8%; in assay [7], 2.58% and 1.92%; in assay [8], 3.88% (inactive) and 3.79% (inactive). Also, the compound was called inactive in assay [4], in assay [16], in assay [13] and in assay [14]. The Potency result in assay [17], in assay [1], in [2], in assay [10] and in assay [15] was “inactive” in each case. In addition, the activity change % (negative = inhibition) in [9] was 8.46% (inactive).

As for `CCOC(=O)C1=C[C@@H](OC(CC)CC)[C@H](NC(C)=O)[C@@H](N)C1`, the Potency result in [1] was “inactive”.

As for `Cc1cc(O)c2c(c1)C(=O)c1cc(O)cc(O)c1C2=O`, the compound was called inactive in assay [14] and in assay [18]. Also, the max response in [7] was 1.07%; in assay [8] it was -11.8% (inactive). In [9], the activity change % (negative = inhibition) was -22% (inactive).

In the case of `Nc1ccc(S(N)(=O)=O)cc1`, the results for the max response in assay [12], in assay [7] and in [8] were -11.9%, -7.58% and 9.55% (inactive), respectively. In addition, the compound was classed as inactive in [13] and in assay [14]. The activity change % (negative = inhibition) in assay [9] was -5.21% (inactive). Moreover, the Potency result in assay [2], in [10], in assay [15] and in assay [11] was “inactive” throughout.

On to `Clc1ccc(C(Cn2ccnc2)OCc2ccsc2Cl)c(Cl)c1` (stereo not drawn), for which the Potency in assay [1] was 10 µM (active). Also, in [2], the Potency entry was “inactive”.

On to `CC1(C)NC(=O)N(c2ccc([N+](=O)[O-])c(C(F)(F)F)c2)C1=O`, for which the call in [16], in [5], in assay [6], in [13], in assay [14] and in [18] was inactive. In addition, the Potency entry in assay [17], in [1], in [2], in assay [10], in assay [11] and in assay [19] was “inactive” in each case. Besides, the Potency entry in assay [20] was “inactive”. The max response in [12] was 13.6%; in assay [7], -4.34%; in assay [8] it was 1.48% (inactive).

(Values after PubChem BioAssay (NCATS).)
